These results are taken from the supplement of paper PMC4709259.

Structures can show the parent of a compound that is named as a salt. ± gives the standard deviation.

In the assay the test system is Jurkat. Description: cell count relative to DMSO control (fraction of control); higher = more cells (less growth inhibition). The settings on record: 48 h.
`O=C(O)c1cc(/N=N/c2ccc(S(=O)(=O)Nc3ccccn3)cc2)ccc1O` [Sulfasalazine] (concentration: 25 µM) registered a cell count of 0.914 ± 0.11.

The compound `CC(CCc1ccc(O)cc1)NCCc1ccc(O)c(O)c1` (centres undefined) [Dobutamine·HCl] (concentration: 25 µM) gave a cell count of 0.464 ± 0.13.

Compound `C[C@@H](O)[C@H]1C(=O)N2C(C(=O)O)=C(SCCNC=N)C[C@H]12` [Imipenem] (concentration: 25 µM) registered a cell count of 0.344 ± 0.13.

As to `CC(C)(C)NCC(O)c1ccc(O)c(CO)c1` (centres undefined) [Salbutamol Hemisulfate] (concentration: 25 µM), the cell count is 0.916 ± 0.11.

In turn, `CO[C@H]1C[C@@H]2CC[C@@H](C)[C@@](O)(O2)C(=O)C(=O)N2CCCC[C@H]2C(=O)O[C@H]([C@H](C)C[C@@H]2CC[C@@H](OCCO)[C@H](OC)C2)CC(=O)[C@H](C)/C=C(\C)[C@@H](O)[C@@H](OC)C(=O)[C@H](C)C[C@H](C)/C=C/C=C/C=C/1C` [Everolimus] (concentration: 2.5 µM) showed a cell count of 0.552 ± 0.072.

Consider `Cc1cc(C)cc(OCC2CNC(=O)O2)c1` (centres undefined) [Metaxalone] (concentration: 25 µM), for which the cell count was found to be 0.853 ± 0.17.

`CCOC(=O)[C@H](CCc1ccccc1)N[C@@H](C)C(=O)N1Cc2ccccc2C[C@H]1C(=O)O` [Quinapril·HCl] (concentration: 25 µM): the cell count amounted to 1.01 ± 0.11.

`C[C@H]1[C@H](NC(=O)/C(=N\OC(C)(C)C(=O)O)c2csc(N)n2)C(=O)N1S(=O)(=O)O` [Aztreonam] (concentration: 25 µM) had a cell count of 0.64 ± 0.086.

On to `CCN(CC)CCOc1ccc(C(=C(Cl)c2ccccc2)c2ccccc2)cc1` [Clomiphene Citrate] (concentration: 25 µM), for which the cell count was found to be 0.793 ± 0.056.

The compound `Cc1cccc(C)c1OCC(C)N` (centres undefined) [Mexiletine·HCl] (concentration: 25 µM) came in with a cell count of 0.719 ± 0.014.

The compound `O=C(c1ccc(OCCN2CCCCC2)cc1)c1c(-c2ccc(O)cc2)sc2cc(O)ccc12` [Raloxifene·HCl] (concentration: 25 µM) showed a cell count of 0.675 ± 0.044.

In the case of `CN(C)CCc1c[nH]c2ccc(C[C@H]3COC(=O)N3)cc12` [Zolmitriptan] (concentration: 25 µM), the cell count was determined as 0.419 ± 0.11.

`O=C(O[C@@H]1C[C@@H]2C[C@H]3C[C@H](C1)N2CC3=O)c1c[nH]c2ccccc12` [Dolasetron] (concentration: 25 µM) had a cell count of 0.29 ± 0.053.

As for `O=C(c1ccccc1)c1ccc2n1CCC2C(=O)O` (centres undefined) [Ketorolac Tromethamine] (concentration: 25 µM), the cell count is 0.934 ± 0.038.

`O=C1CN(/N=C/c2ccc([N+](=O)[O-])o2)C(=O)N1` [Nitrofurantoin] (concentration: 2.5 µM) registered a cell count of 0.66 ± 0.029.

For the compound `CCCCCCCCCCC[C@@H](C[C@@H]1OC(=O)[C@H]1CCCCCC)OC(=O)[C@H](CC(C)C)NC=O` [Orlistat (Tetrahydrolipstatin)] (concentration: 25 µM), the cell count was determined as 0.355 ± 0.074.

On to `O=C(CCCCCCC(=O)Nc1ccccc1)NO` [Vorinostat] (concentration: 250 nM), for which the cell count amounted to 0.71 ± 0.048.

As for `CCCNC(=O)NS(=O)(=O)c1ccc(Cl)cc1` [Chlorpropamide] (concentration: 25 µM), the cell count was 1.02 ± 0.048.

Consider `CC(=O)OCC(=O)[C@@]12OC3(CCCC3)O[C@@H]1C[C@H]1[C@@H]3CCC4=CC(=O)C=C[C@]4(C)[C@@]3(F)[C@@H](O)C[C@@]12C` [Amcinonide] (concentration: 25 µM), for which the cell count came out at 0.823 ± 0.039.

Compound `O=c1[nH]cnc2c1ncn2[C@H]1CC[C@@H](CO)O1` [Didanosine] (concentration: 25 µM) gave a cell count of 0.462 ± 0.15.

Regarding `COc1cc([C@@H]2c3cc4c(cc3[C@@H](O[C@@H]3O[C@@H]5CO[C@@H](C)O[C@H]5[C@H](O)[C@H]3O)[C@H]3COC(=O)[C@H]23)OCO4)cc(OC)c1O` [Etoposide] (concentration: 250 nM), the cell count amounted to 0.243 ± 0.051.

In turn, `CO[C@H]1C[C@@H]2CC[C@@H](C)[C@@](O)(O2)C(=O)C(=O)N2CCCC[C@H]2C(=O)O[C@H]([C@H](C)C[C@@H]2CC[C@@H](OC(=O)C(C)(CO)CO)[C@H](OC)C2)CC(=O)[C@H](C)/C=C(\C)[C@@H](O)[C@@H](OC)C(=O)[C@H](C)C[C@H](C)/C=C/C=C/C=C/1C` [Temsirolimus] (concentration: 25 µM) yielded a cell count of 0.358 ± 0.15.

Take `Cc1cn([C@@H]2C[C@@H](O)[C@H](CO)O2)c(=O)[nH]c1=O` [Telbivudine] (concentration: 25 µM): the cell count was 1.04 ± 0.17.

`CCN1CCN(C(=O)N[C@@H](C(=O)N[C@@H]2C(=O)N3[C@@H]2SC(C)(C)[C@@H]3C(=O)O)c2ccccc2)C(=O)C1=O` [Piperacillin] (concentration: 25 µM): the cell count stood at 0.91 ± 0.068.

For `CC(C)[N+]1(C)[C@@H]2CC[C@H]1CC(OC(=O)C(CO)c1ccccc1)C2` (some centres undefined) [Ipratropium·Br] (concentration: 25 µM), the cell count was 0.704 ± 0.18.

Compound `S=c1[nH]cnc2nc[nH]c12` [Mercaptopurine Hydrate] (concentration: 25 µM) had a cell count of 0.792 ± 0.1.

The compound `CCCCC(C)(O)C/C=C/[C@H]1[C@H](O)CC(=O)[C@@H]1CCCCCCC(=O)OC` (mixture of isomers) [Misoprostol] (concentration: 25 µM) showed a cell count of 0.702 ± 0.08.

`Cc1ccccc1C(=O)Nc1ccc(C(=O)N2CCCC(O)c3cc(Cl)ccc32)c(C)c1` (centres undefined) [Tolvaptan] (concentration: 25 µM) yielded a cell count of 0.95 ± 0.028.

In the case of `Nc1ccn(C[C@@H](CO)OCP(=O)(O)O)c(=O)n1` [Cidofovir] (concentration: 25 µM), the cell count was 0.593 ± 0.094.

Compound `CCOc1ccc2ccccc2c1C(=O)N[C@@H]1C(=O)N2[C@@H]1SC(C)(C)[C@@H]2C(=O)O` [Nafcillin·Na] (concentration: 25 µM) registered a cell count of 0.569 ± 0.13.

`NC(=O)c1ncn([C@@H]2O[C@H](CO)[C@@H](O)[C@H]2O)n1` [Ribavirin] (concentration: 25 µM) had a cell count of 0.625 ± 0.077.

As for `CC(C)N1CCN(c2ccc(OCC3COC(Cn4cncn4)(c4ccc(Cl)cc4Cl)O3)cc2)CC1` (centres undefined) [Terconazole] (concentration: 25 µM), the cell count came out at 0.299 ± 0.11.

`CCc1c2c(nc3ccc(OC(=O)N4CCC(N5CCCCC5)CC4)cc13)-c1cc3c(c(=O)n1C2)COC(=O)[C@]3(O)CC` [Irinotecan·HCl] (concentration: 250 nM) came in with a cell count of 0.414 ± 0.034.

`C[C@]12CCC3=C4CCC(=O)C=C4CC[C@H]3[C@@H]1CC[C@@]2(O)CC#N` [Dienogest] (concentration: 25 µM) had a cell count of 0.827 ± 0.15.

In the case of `CC(C)c1nc(N(C)S(C)(=O)=O)nc(-c2ccc(F)cc2)c1/C=C/[C@@H](O)C[C@@H](O)CC(=O)O` [Rosuvastatin Calcium] (concentration: 25 µM), the cell count turned out to be 0.689 ± 0.065.

Compound `COC(=O)C1=C(C)NC(C)=C(C(=O)OC(C)C)C1c1cccc2nonc12` (centres undefined) [Isradipine] (concentration: 25 µM) had a cell count of 1.13 ± 0.13.

Turning to `CO[C@@]12[C@H](COC(N)=O)C3=C(C(=O)C(C)=C(N)C3=O)N1C[C@@H]1N[C@@H]12` [Mitomycin C] (concentration: 2.5 µM), the cell count turned out to be 0.257 ± 0.048.

Consider `O=C(O)c1cc(=O)c2c(OCC(O)COc3cccc4oc(C(=O)O)cc(=O)c34)cccc2o1` [Cromolyn·Na (Disodium Cromoglycate)] (concentration: 25 µM), for which the cell count came out at 1.05 ± 0.096.

For the compound `Nc1ccn([C@@H]2O[C@H](CO)[C@@H](O)[C@@H]2O)c(=O)n1` [Cytarabine] (concentration: 25 nM), the cell count turned out to be 0.297 ± 0.088.
